USP10 inh – blocks human USP10 ubiquitin-rhodamine cleavage. purified USP10, Ub-rhodamine fluorescence, 60 min. inhibition, % at 20 µM. 1.1% of 47,000 active
USP8 inh – human USP8 deubiquitinase inhibition | 4.2% of 47,000 active | inhibition, % at 20 µM | P40818 | purified USP8, Ub-rhodamine cleavage fluorescence, 30 min
USP30 inh – inhibitors of human USP30 deubiquitinase; purified USP30, Ub-rhodamine cleavage fluorescence; inhibition, % at 25 µM; AID 1645860; Q70CQ3; 5.3% of 47,000 active
USP17 block – blocks human USP17 ubiquitin-rhodamine cleavage; purified USP17, Ub-rhodamine cleavage fluorescence, 3 h; AID 1645855; 6.5% of 47,000 active; inhibition, % at 50 µM
USP28 inh – human USP28 deubiquitinase inhibition; Q96RU2; purified USP28, Ub-rhodamine cleavage fluorescence, 30 min; inhibition, % at 25 µM; 3% of 47,000 active
OTUD3 block – blocks human OTUD3 ubiquitin-rhodamine cleavage | inhibition, % at 25 µM | AID 1645858 | 0.7% of 47,000 active | purified OTUD3, Ub-rhodamine fluorescence, 2 h | Q5T2D3
Target sequence (Q5T2D3 whole entry, looked up): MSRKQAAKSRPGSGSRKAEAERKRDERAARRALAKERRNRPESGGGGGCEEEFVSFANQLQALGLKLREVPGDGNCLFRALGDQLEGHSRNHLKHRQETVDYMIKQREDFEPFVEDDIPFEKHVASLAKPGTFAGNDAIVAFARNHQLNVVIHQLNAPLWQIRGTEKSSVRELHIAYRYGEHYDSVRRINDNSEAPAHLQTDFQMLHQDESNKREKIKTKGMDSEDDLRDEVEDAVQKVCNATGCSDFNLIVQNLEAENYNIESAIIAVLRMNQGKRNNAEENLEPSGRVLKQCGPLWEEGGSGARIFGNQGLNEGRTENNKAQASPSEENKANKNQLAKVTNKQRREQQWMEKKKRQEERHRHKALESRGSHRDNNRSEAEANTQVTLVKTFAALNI
The depositor's hits bear a star. Sampled rows, rich in hits. Any-hit rate of the full collection: about 13%. Rule as the data show it: active = inhibition above about 30%; inactive = the rest.

`N#Cc1c(-c2ccc3c(c2)OCO3)ccn2nc(-c3ccco3)nc12` gave USP10 inh -7, USP8 inh 27, USP30 inh -174, USP17 block -1, USP28 inh 0 and OTUD3 block -10.
`COc1c(C(O)CC(C)C)ccc(Oc2c(O)cc(C)cc2C=O)c1C(=O)O` (centres undefined) gave USP10 inh 23, USP8 inh 7, USP30 inh 10, USP17 block 44*, USP28 inh 24 and OTUD3 block 23.
For O=[N+]([O-])c1ccc(N2CCC3(CC2)OCC=CCO3)cc1 the results were USP10 inh -6, USP8 inh -95, USP30 inh -77, USP17 block -65, USP28 inh -16 and OTUD3 block -29.
For O=C(NC(C(=O)OCc1ccccc1)c1ccccc1)c1ccccc1 (centres undefined) the results were USP10 inh 6, USP8 inh 4, USP30 inh 32*, USP17 block 26, USP28 inh 9 and OTUD3 block 10.
`COc1cccc(NC(=O)Nc2ccc3nc4n(c(=O)c3c2)CCCC4)c1` gave USP10 inh 16, USP8 inh 50*, USP30 inh 27, USP17 block 34*, USP28 inh 55* and OTUD3 block 13.
Cc1ccc(NC(=O)CCS(=O)(=O)c2ccc3c(c2)OCC(=O)N3)cc1Cl was read as USP10 inh -1, USP8 inh -13, USP30 inh -16, USP17 block -4, USP28 inh 11 and OTUD3 block 6.
Cc1cc(=O)n2[nH]c(Cc3ccccc3)c(-c3ccccc3)c2n1 was read as USP10 inh 15, USP8 inh 10, USP30 inh 15, USP17 block 14, USP28 inh 13 and OTUD3 block 8.
COc1ccccc1NC(=O)c1cc2c(C)nn(Cc3ccccc3)c2s1 was read as USP10 inh 1, USP8 inh -226, USP30 inh 0, USP17 block 70*, USP28 inh 20 and OTUD3 block 0.
`CN1CC[C@@H]2[C@H]1C(=O)NC[C@H](CCC(=O)Nc1ccccc1)N2C` gave USP10 inh 0, USP8 inh 1, USP30 inh -24, USP17 block -51, USP28 inh -4 and OTUD3 block -2.
Screening COCCN1CC=CCC2(CCN(C(=O)c3nccc4ccccc34)CC2)C1=O returned USP10 inh -4, USP8 inh 11, USP30 inh -17, USP17 block 8, USP28 inh 1 and OTUD3 block 7.
For O=C(c1ccc(F)cc1)N1CCN(Cc2cc(=O)c3ccccc3[nH]2)CC1 the results were USP10 inh -2, USP8 inh 0, USP30 inh 1, USP17 block -4, USP28 inh -11 and OTUD3 block -1.
CCn1ncc(-c2ccnc3cc(C(=O)N4CCN(Cc5ccc(F)cc5)CC4)nn23)c1C was read as USP10 inh -4, USP8 inh 60*, USP30 inh -132, USP17 block 28, USP28 inh 2 and OTUD3 block 12.
Screening Cn1nccc1C(=O)N1CCC(C2Nc3ccccc3S(=O)(=O)N2)CC1 (centres undefined) returned USP10 inh 0, USP8 inh 0, USP30 inh -28, USP17 block -15, USP28 inh -17 and OTUD3 block -12.
For O=C(COC(=O)C(Cc1c[nH]c2ccccc12)NC(=O)c1ccccc1Cl)Nc1cc(F)ccc1F (centres undefined) the results were USP10 inh 12, USP8 inh 5, USP30 inh 16, USP17 block 32*, USP28 inh 22 and OTUD3 block 10.
O=C(c1ccccc1)N1CCC(c2cccc(Cc3cccc(F)c3)n2)CC1 was read as USP10 inh 6, USP8 inh -10, USP30 inh 4, USP17 block 4, USP28 inh 43* and OTUD3 block -1.
For O=C(c1nnn(Cc2ccc(Cl)cc2)c1-n1cccc1)N1CCSCC1 the results were USP10 inh 1, USP8 inh 10, USP30 inh 7, USP17 block 7, USP28 inh 36* and OTUD3 block 5.
For CC(C)c1nc2c(c(=O)c3ccccc3n2C)c(=O)n1CCc1ccccc1 the results were USP10 inh 7, USP8 inh 1, USP30 inh 50*, USP17 block 4, USP28 inh 35* and OTUD3 block 2.
For CC(C)c1nc(N2CCCC2=O)sc1C(=O)Nc1ccc(F)cc1 the results were USP10 inh 1, USP8 inh 20, USP30 inh -5, USP17 block 4, USP28 inh 32* and OTUD3 block -1.
`CCn1c(SCC(=O)N2CCc3ccccc32)nnc1C1CC1` gave USP10 inh 1, USP8 inh 0, USP17 block -10 and OTUD3 block 0.
Screening Cc1ccc2c(c1)CCCN2C(=O)c1cn(Cc2ccccc2)nc1-c1cccnc1 returned USP10 inh -7, USP8 inh 53*, USP30 inh -168, USP17 block -10, USP28 inh -33 and OTUD3 block -35.
For COc1cc2c(=O)n(CCC(=O)NCc3ccccc3)c(=O)n(CC(=O)NC3CCCCC3)c2cc1OC the results were USP10 inh 3, USP8 inh -4, USP30 inh 6, USP17 block -6, USP28 inh -2 and OTUD3 block -3.
`CCCCc1ccc(NC(=O)Nc2ccccc2C(=O)NCC2CC2)cc1` gave USP10 inh 6, USP8 inh 20, USP30 inh 27, USP17 block 31*, USP28 inh 14 and OTUD3 block 12.
For CN1[C@@H](CCC(=O)N2CCN(c3ccccn3)CC2)CNC(=O)[C@@H]2[C@H]1CCN2Cc1ccc(CO)o1 the results were USP10 inh -1, USP8 inh -11, USP30 inh -24, USP17 block -10, USP28 inh -13 and OTUD3 block -8.
For Cc1ccc(NC(=O)N2CCC3(CC2)NC(=O)C(CC(C)C)NC3=O)cc1 (centres undefined) the results were USP10 inh 2, USP8 inh 21, USP30 inh 46*, USP17 block 43*, USP28 inh 17 and OTUD3 block 25.
`Cc1ccc(NC(=O)c2ccccc2)c(=O)n1CC(=O)N1CCN(c2ccccc2F)CC1` gave USP10 inh -3, USP8 inh 27, USP30 inh 30*, USP28 inh 9 and OTUD3 block 18.
For Cc1c(C(=O)NCCN2CCOCC2)oc2ccc(S(=O)(=O)N3CCOCC3)cc12 the results were USP10 inh -1, USP8 inh 12, USP30 inh 14, USP17 block 9, USP28 inh 4 and OTUD3 block 5.
For CSc1cccc(NC(=O)CCc2ccc3nc(NC(C)=O)sc3c2)c1 the results were USP10 inh 1, USP8 inh -142, USP30 inh 54*, USP17 block 16, USP28 inh 11 and OTUD3 block 11.

Screening data: PubChem BioAssay, Buhrlage Lab, Dana-Farber Cancer Institute and Novartis Institutes for BioMedical Research (Cambridge, Mass)
